For 19 compounds, growth inhibition, inhibition and outcome results are on record in PubChem BioAssay.

The nature of test [1]: antimalarial activity against Dd2 strain (AID 2302;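 active = growth inhibition above 50% at the single 2 µM test dose, taken to imply half-maximal potency below 2 µM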;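 also: 0% = DMSO untreated growth and 100% = chloroquine plus artemisinin killed control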). To be noted: P. falciparum Dd2 in RBCs, LDH growth readout, 72 h; at 2 µM; active compounds read high.
A short description of test [2]: HepG2 cytotoxicity, primary screen, cytotoxicity control for P. falciparum antimalarial project, cell-based, ATP luminescence (AID 2303;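 active = inhibition above 50%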;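 also: 0% = DMSO wells and 100% = digitonin-killed cells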). Particulars: HepG2 viability, 24-48 h, at 10 µM, active compounds read high.
In test [3] the target is L-lactate dehydrogenase (Plasmodium falciparum (isolate CDC / Honduras)) (UniProt Q27743). The test can be described thus: PfLDH activity inhibition – cell lysate, 3D7 strain, counter-screen for P. falciparum growth inhibition project (AID 2304).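 Also: 0% = vehicle and 100% = reference inhibitor.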 To be noted: P. falciparum 3D7 crude extract, LDH APAD/NBT absorbance; at 2 µM; active compounds read high. In general terms: A counterscreen serves to expose hits that act by an unwanted route or on another target.
Chain of L-lactate dehydrogenase (Plasmodium falciparum (isolate CDC / Honduras)) (Q27743 whole entry, looked up): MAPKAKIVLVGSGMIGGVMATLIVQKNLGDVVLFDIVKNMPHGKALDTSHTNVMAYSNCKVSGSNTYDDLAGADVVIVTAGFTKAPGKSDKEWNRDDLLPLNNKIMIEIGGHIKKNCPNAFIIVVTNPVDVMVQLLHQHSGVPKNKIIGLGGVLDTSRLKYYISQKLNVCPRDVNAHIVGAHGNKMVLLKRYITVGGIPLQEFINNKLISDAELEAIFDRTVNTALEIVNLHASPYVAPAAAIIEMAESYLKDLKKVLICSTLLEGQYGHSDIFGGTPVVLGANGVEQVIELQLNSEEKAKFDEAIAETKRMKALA

A short description of test [4]: inhibition of 3D7 malaria parasite growth – strain 3D7 (AID 2306).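 Also: 0% = DMSO wells and 100% = chloroquine plus artemisinin control wells.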 To be noted: P. falciparum 3D7 erythrocytic growth, LDH absorbance, 72 h; at 2 µM; active compounds read high.
The target in test [5] is Calcium-dependent protein kinase 1 (Plasmodium falciparum (isolate 3D7)) (UniProt P62344). Kind of test: PfCDPK1 kinase inhibitors, biochemical, TCAMS library (AID 1159585; cut-off not given, nearly all actives have IC50 up to about 0.98 µM;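 also: inhibitors leave more ATP so luminescence rises with inhibition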). Particulars: recombinant PfCDPK1, Kinase-Glo ATP depletion luminescence. In general terms: In Kinase-Glo more light means more ATP remaining.
Chain of Calcium-dependent protein kinase 1 (Plasmodium falciparum (isolate 3D7)) (P62344 whole entry, looked up): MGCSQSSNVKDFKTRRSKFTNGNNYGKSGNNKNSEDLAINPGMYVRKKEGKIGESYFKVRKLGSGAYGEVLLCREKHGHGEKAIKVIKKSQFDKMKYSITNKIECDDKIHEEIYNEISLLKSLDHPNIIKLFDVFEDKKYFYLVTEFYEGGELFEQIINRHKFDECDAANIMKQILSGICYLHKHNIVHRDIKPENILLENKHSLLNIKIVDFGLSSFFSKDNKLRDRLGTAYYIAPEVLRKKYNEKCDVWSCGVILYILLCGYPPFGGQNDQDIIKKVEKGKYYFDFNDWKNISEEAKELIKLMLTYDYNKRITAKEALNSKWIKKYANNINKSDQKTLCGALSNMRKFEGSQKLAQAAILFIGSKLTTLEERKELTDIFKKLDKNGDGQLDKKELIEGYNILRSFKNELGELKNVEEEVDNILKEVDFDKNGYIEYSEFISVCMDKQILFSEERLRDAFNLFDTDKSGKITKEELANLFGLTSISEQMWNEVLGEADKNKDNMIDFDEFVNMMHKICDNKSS
The target of test [6] is Plasmodium falciparum protein kinase 6 (PK6, PF3D7_1337100) (UniProt Q8IDW1). Kind of test: PfPK6 kinase inhibitors, biochemical, TCAMS library (AID 1159586). Particulars: recombinant PfPK6, Kinase-Glo ATP depletion luminescence.
Chain of Plasmodium falciparum protein kinase 6 (PK6, PF3D7_1337100) (Q8IDW1 1-305): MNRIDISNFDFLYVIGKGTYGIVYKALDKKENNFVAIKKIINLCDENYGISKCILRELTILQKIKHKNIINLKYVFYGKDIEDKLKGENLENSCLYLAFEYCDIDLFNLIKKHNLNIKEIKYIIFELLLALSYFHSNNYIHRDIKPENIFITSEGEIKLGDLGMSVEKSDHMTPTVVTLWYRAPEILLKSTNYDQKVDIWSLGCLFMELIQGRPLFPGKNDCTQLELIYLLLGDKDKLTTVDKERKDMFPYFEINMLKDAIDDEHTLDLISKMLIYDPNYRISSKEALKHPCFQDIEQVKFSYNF
Test [7] concerns the target Protein kinase 7 (PK7), Plasmodium falciparum 3D7 (PF3D7_0213400) (UniProt Q7YTF7). Kind of test: inhibition of Plasmodium PK7 catalytic activity – biochemical, TCAMS antimalarial set, Kinase-Glo luminescence (AID 1159587). To be noted: recombinant PfPK7, Kinase-Glo ATP depletion luminescence.
Test [8] deals with Calcium-dependent protein kinase 4 (Plasmodium falciparum (isolate 3D7)) (UniProt Q8IBS5). The test can be described thus: PfCDPK4 kinase inhibitors, biochemical, TCAMS library (AID 1159588; cut-off not given, nearly all actives have IC50 up to about 0.91 µM). Particulars: recombinant PfCDPK4, Kinase-Glo ATP depletion luminescence.
Chain of Calcium-dependent protein kinase 4 (Plasmodium falciparum (isolate 3D7)) (Q8IBS5 whole entry, looked up): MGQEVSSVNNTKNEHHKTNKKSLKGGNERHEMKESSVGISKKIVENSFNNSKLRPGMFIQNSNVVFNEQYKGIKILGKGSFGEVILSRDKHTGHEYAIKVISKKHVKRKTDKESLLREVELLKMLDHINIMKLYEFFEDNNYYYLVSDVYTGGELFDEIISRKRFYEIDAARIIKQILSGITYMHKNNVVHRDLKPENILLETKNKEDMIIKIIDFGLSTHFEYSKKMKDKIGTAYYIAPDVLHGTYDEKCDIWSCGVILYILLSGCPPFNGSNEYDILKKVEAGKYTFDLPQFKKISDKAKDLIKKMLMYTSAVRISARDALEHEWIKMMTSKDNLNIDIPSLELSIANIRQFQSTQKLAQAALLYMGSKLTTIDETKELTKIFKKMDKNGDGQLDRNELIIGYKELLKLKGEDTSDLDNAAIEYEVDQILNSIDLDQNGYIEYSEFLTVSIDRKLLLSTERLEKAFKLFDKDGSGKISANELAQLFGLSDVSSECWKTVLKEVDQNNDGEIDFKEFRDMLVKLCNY

A number with no mark means an inactive call. For some assays here: Measured potencies and affinities stand elsewhere. Active and inactive are the calls of the source. Unless noted, no rule for the calls is given here.

Chain of Protein kinase 7 (PK7), Plasmodium falciparum 3D7 (PF3D7_0213400) (Q7YTF7 1-343): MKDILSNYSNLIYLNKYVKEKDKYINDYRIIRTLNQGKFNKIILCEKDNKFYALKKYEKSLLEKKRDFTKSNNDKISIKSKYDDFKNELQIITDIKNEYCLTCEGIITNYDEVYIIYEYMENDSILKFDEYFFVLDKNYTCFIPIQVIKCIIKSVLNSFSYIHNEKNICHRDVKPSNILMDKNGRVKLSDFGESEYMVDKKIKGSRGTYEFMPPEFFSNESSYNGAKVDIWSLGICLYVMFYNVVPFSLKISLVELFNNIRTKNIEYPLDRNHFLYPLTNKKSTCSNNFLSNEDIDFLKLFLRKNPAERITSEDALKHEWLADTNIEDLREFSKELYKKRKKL

In general, inhibition refers to the relative decrease from the control value, in per cent. For the compound `CNC(=O)C1Cc2c([nH]c3cc(Br)ccc23)C2(CCN(CCc3ccccc3)CC2)N1` (configuration not stated), the values for the growth inhibition in test [1] and in test [4] were 31% and 101% (active), respectively. Also, the inhibition in test [2] was 10%; in test [3], -8%. In addition, the result in test [5], in test [6], in test [7] and in test [8] was inactive.
For `CCN(CC)CCN(Cc1ccc(-c2ccc(C(F)(F)F)cc2)cc1)C(=O)Cn1c(CCc2cccc(F)c2F)nc(=O)c2ccccc21`, the growth inhibition in test [1] was 60% (active); in test [4], 97% (active). Also, the inhibition in test [2] was 49%; in test [3], -3%. The result in test [5], in test [6], in test [7] and in test [8] was inactive.
On to `CN(Cc1ccc(C#N)cc1)C1CCN(c2cc(NC(=O)c3cccc(F)c3)ccn2)CC1`, for which the growth inhibition was -9% in test [1] and 83% (active) in test [4]. In addition, the inhibition in test [2] is 9%; in test [3], -2%. The outcome in test [5], in test [6], in test [7] and in test [8] was inactive.
For `CCN1CCN(c2cc(C)c3cc(NC(=O)c4ccc([N+](=O)[O-])c(C)c4)ccc3n2)CC1`, the growth inhibition in test [1] is 39%; in test [4] it was 92% (active). Besides, the inhibition was 8% in test [2] and -2% in test [3]. Besides, the result in test [5], in test [6], in test [7] and in test [8] was inactive.
Consider `COc1ccc(N2CCN(c3nc(N)c4cc(OC)c(OC)cc4n3)CC2C)cc1` (configuration not stated), for which the growth inhibition in test [1] is 0%; in test [4] it was 95% (active). Moreover, the figures for the inhibition in test [2] and in test [3] were 8% and 0%, respectively. For the same compound, the outcome in test [5], in test [6], in test [7] and in test [8] was inactive.
Consider `Cc1cccc2[nH]c(-c3ccc(-c4ccc(CN5CCN(c6ccncc6)CC5)cc4)s3)nc12`, for which the growth inhibition in test [1] was 98% (active); in test [4], 102% (active). In addition, the inhibition was 85% (active) in test [2] and 2% in test [3]. The outcome in test [5], in test [6], in test [7] and in test [8] was inactive.
Regarding `COc1ccc(-c2nc(NC(=O)Cc3coc4cc(OC)ccc34)sc2C)cc1`, the growth inhibition in test [1] was 77% (active); in test [4], 100% (active). Further, the inhibition in test [2] was 9%; in test [3] it was -2%. Further, the outcome in test [5], in test [6], in test [7] and in test [8] was inactive.
In the case of `O=S(=O)(Nc1cccc(CCN2CCC(N3CCCCC3)CC2)c1)c1cccc2ccccc12`, the growth inhibition in test [1] is 63% (active); in test [4], 99% (active). Besides, the values for the inhibition in test [2] and in test [3] were 23% and 2%, respectively. Moreover, the result in test [5], in test [6], in test [7] and in test [8] was inactive.
Regarding `O=C(Nc1ccc(F)cc1)NC1CCN(CCCCCNC(=O)[C@@H]2C[C@H]2c2ccc(Cl)c(Cl)c2)CC1`, the growth inhibition in test [1] was 20%; in test [4], 101% (active). For the same compound, the inhibition in test [2] is 46%; in test [3] it was -2%. Also, the outcome in test [5], in test [6], in test [7] and in test [8] was inactive.
For the compound `COc1ccccc1NC(=O)OC(COc1ccc(N)cc1)CN1CC=C(c2ccccc2)CC1` (configuration not stated), the results for the growth inhibition in test [1] and in test [4] were 81% (active) and 90% (active), respectively. The inhibition in test [2] is 16%; in test [3], 3%. For the same compound, the outcome in test [5], in test [6], in test [7] and in test [8] was inactive.
Regarding `O=C(NCc1ccc(Cl)c(Cl)c1)[C@H]1CNCCN1C(=O)c1ccccc1`, the growth inhibition is 4% in test [1] and 97% (active) in test [4]. Besides, the inhibition was -5% in test [2] and 1% in test [3]. The result in test [5], in test [6], in test [7] and in test [8] was inactive.
As to `O=C(Nc1ccc(-c2cccc(-c3nc4ccccc4[nH]3)c2)cc1)N[C@@H]1C[C@H]1c1ccccc1`, the figures for the growth inhibition in test [1] and in test [4] were 6% and 84% (active), respectively. Besides, the inhibition in test [2] was 63% (active); in test [3], -2%. In addition, the outcome in test [5], in test [6], in test [7] and in test [8] was inactive.
Regarding `COc1ccc2nccc([C@@H](O)CN3CCC(NC(=O)COc4nc(SCc5ccc(F)cc5)nc5c4CCC5)CC3)c2c1`, the values for the growth inhibition in test [1] and in test [4] were 78% (active) and 96% (active), respectively. The results for the inhibition in test [2] and in test [3] were 29% and -2%, respectively. Further, the result in test [5], in test [6], in test [7] and in test [8] was inactive.
With `CCCCCCC(C)c1cc(O)c2c(c1)OC(=O)CC2(CC)c1ccccn1` (configuration not stated), the growth inhibition in test [1] is -2%; in test [4], 100% (active). The results for the inhibition in test [2] and in test [3] were 15% and -2%, respectively. In addition, the result in test [5], in test [6], in test [7] and in test [8] was inactive.
`O=C(c1cc2c(s1)-c1cccc(Cl)c1SC2)N1CCN(c2ccncc2)CC1`: the figures for the growth inhibition in test [1] and in test [4] were 36% and 94% (active), respectively. The values for the inhibition in test [2] and in test [3] were 45% and 1%, respectively. Besides, the outcome in test [5], in test [6], in test [7] and in test [8] was inactive.
For the compound `COc1cccc(Nc2nccc(NCC(O)c3cccc(C(F)(F)F)c3)n2)c1` (configuration not stated), the values for the growth inhibition in test [1] and in test [4] were 27% and 96% (active), respectively. The inhibition in test [2] was 6%; in test [3] it was -4%. For the same compound, the result in test [5], in test [6], in test [7] and in test [8] was inactive.
Consider `CN1CCN(Cc2nc(-c3ccc4c(Nc5ccc(F)c(O)c5)ccnc4c3)cs2)CC1`, for which the growth inhibition in test [1] and in test [4] was 100% (active) in each case. In addition, the inhibition in test [2] is 0%; in test [3], 7%. Further, the outcome in test [5], in test [6], in test [7] and in test [8] was inactive.
Regarding `CCOc1cc(Cc2cnc(N)nc2N)cc(OC)c1OC`, the growth inhibition in test [1] is 0%; in test [4] it was 90% (active). Moreover, the results for the inhibition in test [2] and in test [3] were -3% and -1%, respectively. Further, the outcome in test [5], in test [6], in test [7] and in test [8] was inactive.
For the compound `COc1ccc(S(=O)(=O)NC2CCN(CCNC(=O)Nc3cc(C)nc4ccccc34)C2)cc1` (configuration not stated), the growth inhibition is 41% in test [1] and 88% (active) in test [4]. In addition, the values for the inhibition in test [2] and in test [3] were -2% and 1%, respectively. Besides, the result in test [5], in test [6], in test [7] and in test [8] was inactive.
